# Key:
# [1] = biological target: Sphingosine kinase 1 (Homo sapiens) (UniProt Q9NYA1); details: at 1 µM;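 also: mean SPHK1 inhibition value reported from the GSK PKIS kinase panel screen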
# [2] = biological target: T1, Sphingosine kinase 2 (Homo sapiens) (UniProt Q9NRA0); details: at 0.1 µM
# T1 sequence (whole entry): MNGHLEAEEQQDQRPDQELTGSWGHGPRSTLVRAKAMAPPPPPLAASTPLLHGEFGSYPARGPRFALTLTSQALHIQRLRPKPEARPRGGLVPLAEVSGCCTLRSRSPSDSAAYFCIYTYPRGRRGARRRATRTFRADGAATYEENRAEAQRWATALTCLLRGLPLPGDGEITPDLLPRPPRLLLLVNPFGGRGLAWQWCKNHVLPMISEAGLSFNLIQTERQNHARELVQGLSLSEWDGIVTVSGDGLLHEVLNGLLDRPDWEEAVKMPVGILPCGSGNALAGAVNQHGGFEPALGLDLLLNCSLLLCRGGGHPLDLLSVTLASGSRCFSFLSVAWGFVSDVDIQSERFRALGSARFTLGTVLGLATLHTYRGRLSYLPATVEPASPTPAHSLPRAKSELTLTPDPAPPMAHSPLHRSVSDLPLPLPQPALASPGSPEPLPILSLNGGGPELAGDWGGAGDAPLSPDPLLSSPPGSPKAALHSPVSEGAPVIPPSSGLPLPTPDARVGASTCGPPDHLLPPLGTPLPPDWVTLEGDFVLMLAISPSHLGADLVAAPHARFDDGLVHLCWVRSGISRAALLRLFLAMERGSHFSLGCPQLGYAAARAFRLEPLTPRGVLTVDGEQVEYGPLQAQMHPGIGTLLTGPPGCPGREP
# [3] = biological target: T1, Sphingosine kinase 2 (Homo sapiens); details: at 1 µM
# [4] = biological target: Casein kinase II subunit alpha (Homo sapiens) (UniProt P68400); details: at 0.1 µM
# Sequence of Casein kinase II subunit alpha (Homo sapiens) (P68400 whole entry, looked up): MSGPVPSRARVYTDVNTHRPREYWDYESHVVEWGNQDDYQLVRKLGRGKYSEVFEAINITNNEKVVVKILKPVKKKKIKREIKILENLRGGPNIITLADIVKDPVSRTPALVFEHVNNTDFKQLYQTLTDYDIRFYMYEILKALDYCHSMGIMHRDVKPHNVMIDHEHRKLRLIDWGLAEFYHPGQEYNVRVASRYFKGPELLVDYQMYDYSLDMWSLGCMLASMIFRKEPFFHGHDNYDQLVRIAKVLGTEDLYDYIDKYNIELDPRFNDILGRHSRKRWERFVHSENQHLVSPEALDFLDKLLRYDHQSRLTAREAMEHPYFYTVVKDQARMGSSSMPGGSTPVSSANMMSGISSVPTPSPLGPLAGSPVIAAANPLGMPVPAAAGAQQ
# [5] = biological target: Casein kinase II subunit alpha (Homo sapiens) (UniProt P68400); details: at 1 µM
# [6] = biological target: T2, Inhibitor of nuclear factor kappa-B kinase subunit alpha (Homo sapiens) (UniProt O15111); details: at 0.1 µM
# T2 sequence (whole entry): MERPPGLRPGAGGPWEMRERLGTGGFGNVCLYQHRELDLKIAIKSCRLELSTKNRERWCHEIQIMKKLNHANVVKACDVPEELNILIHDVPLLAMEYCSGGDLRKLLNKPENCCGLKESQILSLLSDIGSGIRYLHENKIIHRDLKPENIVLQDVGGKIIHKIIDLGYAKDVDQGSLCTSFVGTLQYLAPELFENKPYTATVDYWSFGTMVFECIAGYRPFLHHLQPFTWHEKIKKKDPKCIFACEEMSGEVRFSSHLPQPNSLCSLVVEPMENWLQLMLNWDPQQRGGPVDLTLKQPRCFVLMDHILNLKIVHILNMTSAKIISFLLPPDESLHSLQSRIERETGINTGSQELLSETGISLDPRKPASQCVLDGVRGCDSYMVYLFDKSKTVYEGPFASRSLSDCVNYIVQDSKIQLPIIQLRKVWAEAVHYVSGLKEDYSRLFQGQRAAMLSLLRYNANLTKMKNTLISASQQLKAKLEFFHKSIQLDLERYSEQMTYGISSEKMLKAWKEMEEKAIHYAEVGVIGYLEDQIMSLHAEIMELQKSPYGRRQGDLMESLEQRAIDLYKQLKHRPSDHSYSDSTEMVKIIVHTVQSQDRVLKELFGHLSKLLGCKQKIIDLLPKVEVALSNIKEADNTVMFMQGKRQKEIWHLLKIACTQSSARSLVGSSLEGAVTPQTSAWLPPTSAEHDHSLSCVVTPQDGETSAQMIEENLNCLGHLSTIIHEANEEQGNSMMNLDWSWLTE
# [7] = biological target: T2, Inhibitor of nuclear factor kappa-B kinase subunit alpha (Homo sapiens); details: at 1 µM
# [8] = biological target: T3, Inhibitor of nuclear factor kappa-B kinase subunit beta (Homo sapiens) (UniProt O14920); details: at 0.1 µM
# T3 sequence (whole entry): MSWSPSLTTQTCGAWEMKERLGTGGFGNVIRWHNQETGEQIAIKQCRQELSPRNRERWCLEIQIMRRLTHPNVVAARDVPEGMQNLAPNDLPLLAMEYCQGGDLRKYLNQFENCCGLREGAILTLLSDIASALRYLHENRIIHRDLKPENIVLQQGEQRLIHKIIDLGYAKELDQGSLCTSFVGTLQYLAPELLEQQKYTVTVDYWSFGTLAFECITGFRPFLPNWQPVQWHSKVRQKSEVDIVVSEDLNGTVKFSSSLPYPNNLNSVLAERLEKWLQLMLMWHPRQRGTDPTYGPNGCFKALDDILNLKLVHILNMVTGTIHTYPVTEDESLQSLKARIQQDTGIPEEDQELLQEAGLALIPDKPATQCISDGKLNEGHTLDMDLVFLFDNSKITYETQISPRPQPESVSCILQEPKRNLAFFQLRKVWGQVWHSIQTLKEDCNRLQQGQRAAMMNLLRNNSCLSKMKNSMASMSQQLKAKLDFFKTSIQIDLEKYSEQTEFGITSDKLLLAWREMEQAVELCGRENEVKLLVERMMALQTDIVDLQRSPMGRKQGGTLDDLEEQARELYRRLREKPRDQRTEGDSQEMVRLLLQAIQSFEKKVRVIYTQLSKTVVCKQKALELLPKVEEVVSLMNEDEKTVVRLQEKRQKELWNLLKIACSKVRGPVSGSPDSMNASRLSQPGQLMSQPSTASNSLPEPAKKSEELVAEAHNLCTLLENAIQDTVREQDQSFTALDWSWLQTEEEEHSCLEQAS
# [9] = biological target: T3, Inhibitor of nuclear factor kappa-B kinase subunit beta (Homo sapiens); details: at 1 µM
# [10] = biological target: T4, Inhibitor of nuclear factor kappa-B kinase subunit epsilon (Homo sapiens) (UniProt Q14164); details: at 0.1 µM
# T4 sequence (whole entry): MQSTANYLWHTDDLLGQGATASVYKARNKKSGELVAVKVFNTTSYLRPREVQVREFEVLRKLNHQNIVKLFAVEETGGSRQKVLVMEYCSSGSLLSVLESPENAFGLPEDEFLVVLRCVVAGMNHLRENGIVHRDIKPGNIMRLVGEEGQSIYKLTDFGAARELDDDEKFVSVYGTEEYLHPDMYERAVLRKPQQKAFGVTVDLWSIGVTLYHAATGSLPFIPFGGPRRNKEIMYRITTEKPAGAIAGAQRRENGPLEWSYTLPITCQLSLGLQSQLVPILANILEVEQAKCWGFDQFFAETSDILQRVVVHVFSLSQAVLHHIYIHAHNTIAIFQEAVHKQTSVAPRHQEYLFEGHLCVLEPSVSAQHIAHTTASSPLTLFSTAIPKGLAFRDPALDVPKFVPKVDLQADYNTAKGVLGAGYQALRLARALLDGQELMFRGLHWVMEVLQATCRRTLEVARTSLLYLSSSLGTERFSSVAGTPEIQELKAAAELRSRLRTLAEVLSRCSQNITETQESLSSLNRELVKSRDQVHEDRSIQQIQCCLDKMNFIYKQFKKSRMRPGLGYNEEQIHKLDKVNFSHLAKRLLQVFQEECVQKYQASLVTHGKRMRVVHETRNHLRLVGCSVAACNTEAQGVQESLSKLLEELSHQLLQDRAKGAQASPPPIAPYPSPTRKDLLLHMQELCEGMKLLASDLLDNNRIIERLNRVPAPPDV
# [11] = biological target: T4, Inhibitor of nuclear factor kappa-B kinase subunit epsilon (Homo sapiens); details: at 1 µM
# [12] = biological target: T5, Serine/threonine-protein kinase Nek1 (Homo sapiens) (UniProt Q96PY6); details: at 0.1 µM
# T5 sequence (whole entry): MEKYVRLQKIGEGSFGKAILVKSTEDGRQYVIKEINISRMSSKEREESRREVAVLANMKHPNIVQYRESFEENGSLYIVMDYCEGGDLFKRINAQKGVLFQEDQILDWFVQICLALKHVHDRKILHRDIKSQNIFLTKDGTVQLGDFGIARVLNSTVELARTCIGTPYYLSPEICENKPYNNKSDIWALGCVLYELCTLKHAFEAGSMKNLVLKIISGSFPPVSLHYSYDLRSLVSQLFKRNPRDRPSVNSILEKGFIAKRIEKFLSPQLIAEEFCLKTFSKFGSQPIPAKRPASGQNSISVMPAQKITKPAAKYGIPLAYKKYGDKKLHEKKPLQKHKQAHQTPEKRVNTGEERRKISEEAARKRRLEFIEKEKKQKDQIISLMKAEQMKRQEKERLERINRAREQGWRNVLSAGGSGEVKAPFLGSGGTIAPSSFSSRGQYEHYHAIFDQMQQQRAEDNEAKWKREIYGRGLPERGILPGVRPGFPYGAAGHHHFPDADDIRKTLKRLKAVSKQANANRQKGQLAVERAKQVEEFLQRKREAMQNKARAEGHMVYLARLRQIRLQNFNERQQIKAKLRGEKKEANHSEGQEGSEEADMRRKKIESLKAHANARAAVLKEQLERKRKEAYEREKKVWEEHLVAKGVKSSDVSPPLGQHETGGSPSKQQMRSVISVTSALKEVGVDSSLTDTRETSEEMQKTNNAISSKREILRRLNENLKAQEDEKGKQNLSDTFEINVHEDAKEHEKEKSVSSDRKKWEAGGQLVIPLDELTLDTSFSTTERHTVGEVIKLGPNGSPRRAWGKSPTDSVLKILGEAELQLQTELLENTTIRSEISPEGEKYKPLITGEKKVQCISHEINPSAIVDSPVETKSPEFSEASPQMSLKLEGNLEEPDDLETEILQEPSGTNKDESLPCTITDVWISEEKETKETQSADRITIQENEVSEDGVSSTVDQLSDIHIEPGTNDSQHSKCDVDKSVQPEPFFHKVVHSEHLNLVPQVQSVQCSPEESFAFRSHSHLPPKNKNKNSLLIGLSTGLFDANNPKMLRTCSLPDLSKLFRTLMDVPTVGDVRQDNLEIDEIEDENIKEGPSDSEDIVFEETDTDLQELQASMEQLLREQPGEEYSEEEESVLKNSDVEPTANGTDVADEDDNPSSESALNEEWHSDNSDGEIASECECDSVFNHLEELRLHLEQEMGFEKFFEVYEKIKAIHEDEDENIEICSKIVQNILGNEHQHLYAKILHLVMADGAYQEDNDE
# [13] = biological target: T5, Serine/threonine-protein kinase Nek1 (Homo sapiens); details: at 1 µM
# [14] = biological target: T6, Serine/threonine-protein kinase Nek2 (Homo sapiens) (UniProt P51955); details: at 0.1 µM
# T6 sequence (whole entry): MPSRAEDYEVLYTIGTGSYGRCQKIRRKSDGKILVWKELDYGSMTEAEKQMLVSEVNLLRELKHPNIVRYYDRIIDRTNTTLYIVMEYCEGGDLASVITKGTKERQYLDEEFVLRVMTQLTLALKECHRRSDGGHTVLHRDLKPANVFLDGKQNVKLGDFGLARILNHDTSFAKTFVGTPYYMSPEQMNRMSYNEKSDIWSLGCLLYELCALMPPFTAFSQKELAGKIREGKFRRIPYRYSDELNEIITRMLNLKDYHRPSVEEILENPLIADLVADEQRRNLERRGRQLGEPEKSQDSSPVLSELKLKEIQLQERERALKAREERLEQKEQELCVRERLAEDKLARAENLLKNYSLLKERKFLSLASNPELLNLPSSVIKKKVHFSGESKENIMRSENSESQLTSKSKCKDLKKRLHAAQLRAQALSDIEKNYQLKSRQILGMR
# [15] = biological target: T6, Serine/threonine-protein kinase Nek2 (Homo sapiens); details: at 1 µM
# [16] = biological target: Serine/threonine-protein kinase Nek6 (Homo sapiens) (UniProt Q9HC98); details: at 0.1 µM
# Sequence of Serine/threonine-protein kinase Nek6 (Homo sapiens) (Q9HC98 whole entry): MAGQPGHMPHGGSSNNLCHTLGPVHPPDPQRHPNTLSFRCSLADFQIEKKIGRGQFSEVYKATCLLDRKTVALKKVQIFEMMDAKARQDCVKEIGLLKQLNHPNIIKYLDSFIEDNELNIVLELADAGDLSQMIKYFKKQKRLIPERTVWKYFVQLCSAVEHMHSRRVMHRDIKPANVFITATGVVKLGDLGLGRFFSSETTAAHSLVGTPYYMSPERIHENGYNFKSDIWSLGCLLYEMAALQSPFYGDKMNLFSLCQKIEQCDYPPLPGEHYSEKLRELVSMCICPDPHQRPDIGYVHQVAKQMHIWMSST
# [17] = biological target: Serine/threonine-protein kinase Nek6 (Homo sapiens) (UniProt Q9HC98); details: at 1 µM
# [18] = biological target: Serine/threonine-protein kinase Nek7 (Homo sapiens) (UniProt Q8TDX7); details: at 0.1 µM
# Sequence of Serine/threonine-protein kinase Nek7 (Homo sapiens) (Q8TDX7 whole entry, looked up): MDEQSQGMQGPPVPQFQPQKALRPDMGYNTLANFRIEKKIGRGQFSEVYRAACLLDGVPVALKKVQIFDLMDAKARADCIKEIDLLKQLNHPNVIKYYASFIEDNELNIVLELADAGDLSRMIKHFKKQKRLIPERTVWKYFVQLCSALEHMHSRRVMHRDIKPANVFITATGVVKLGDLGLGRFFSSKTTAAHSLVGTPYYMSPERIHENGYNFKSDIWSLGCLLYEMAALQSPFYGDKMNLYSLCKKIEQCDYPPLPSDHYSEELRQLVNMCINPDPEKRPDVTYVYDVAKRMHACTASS
# [19] = biological target: Serine/threonine-protein kinase Nek7 (Homo sapiens) (UniProt Q8TDX7); details: at 1 µM
# [20] = biological target: T7, Serine/threonine-protein kinase Nek9 (Homo sapiens) (UniProt Q8TD19); details: at 0.1 µM;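 also: reported value is the mean percent inhibition of NEK9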
# T7 sequence (whole entry): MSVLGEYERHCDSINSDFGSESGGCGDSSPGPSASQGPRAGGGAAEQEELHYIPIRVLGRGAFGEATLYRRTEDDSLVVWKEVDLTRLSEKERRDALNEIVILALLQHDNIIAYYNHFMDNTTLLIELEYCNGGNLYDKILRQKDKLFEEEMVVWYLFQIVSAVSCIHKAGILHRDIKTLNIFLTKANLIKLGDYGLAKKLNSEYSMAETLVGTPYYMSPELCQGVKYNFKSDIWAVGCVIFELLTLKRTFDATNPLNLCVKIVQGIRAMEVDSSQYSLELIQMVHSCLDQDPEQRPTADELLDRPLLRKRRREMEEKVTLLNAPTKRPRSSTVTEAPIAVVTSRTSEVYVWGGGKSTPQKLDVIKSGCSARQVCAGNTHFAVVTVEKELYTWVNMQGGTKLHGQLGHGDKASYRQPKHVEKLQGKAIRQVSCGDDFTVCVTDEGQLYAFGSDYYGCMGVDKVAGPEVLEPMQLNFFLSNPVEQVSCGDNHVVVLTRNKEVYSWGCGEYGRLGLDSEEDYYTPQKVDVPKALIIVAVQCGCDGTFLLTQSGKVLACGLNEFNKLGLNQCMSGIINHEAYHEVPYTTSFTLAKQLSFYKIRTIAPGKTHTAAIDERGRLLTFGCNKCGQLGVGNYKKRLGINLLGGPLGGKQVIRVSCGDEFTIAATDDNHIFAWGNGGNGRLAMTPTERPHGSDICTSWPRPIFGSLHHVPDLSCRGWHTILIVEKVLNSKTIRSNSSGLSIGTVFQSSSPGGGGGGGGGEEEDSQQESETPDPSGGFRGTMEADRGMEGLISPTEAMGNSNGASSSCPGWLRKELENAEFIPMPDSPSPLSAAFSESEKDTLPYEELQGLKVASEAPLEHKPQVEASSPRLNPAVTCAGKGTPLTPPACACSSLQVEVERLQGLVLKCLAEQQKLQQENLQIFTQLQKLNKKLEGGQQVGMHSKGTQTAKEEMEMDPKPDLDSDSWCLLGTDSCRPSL
# Sequence of Sphingosine kinase 1 (Homo sapiens) (Q9NYA1 whole entry): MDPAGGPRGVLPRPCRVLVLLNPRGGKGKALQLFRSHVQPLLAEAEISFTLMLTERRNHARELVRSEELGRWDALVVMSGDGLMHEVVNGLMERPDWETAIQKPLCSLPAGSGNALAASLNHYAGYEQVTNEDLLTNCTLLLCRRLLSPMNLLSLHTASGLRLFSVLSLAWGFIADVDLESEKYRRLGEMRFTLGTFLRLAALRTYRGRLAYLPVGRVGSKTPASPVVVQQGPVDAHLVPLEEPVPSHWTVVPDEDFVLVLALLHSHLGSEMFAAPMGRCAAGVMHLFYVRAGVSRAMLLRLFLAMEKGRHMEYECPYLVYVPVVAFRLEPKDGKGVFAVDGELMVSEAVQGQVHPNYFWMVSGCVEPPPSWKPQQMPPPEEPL
Compound,inhibition [1] [%],inhibition [2] [%],inhibition [3] [%],inhibition [4] [%],inhibition [5] [%],inhibition [6] [%],inhibition [7] [%],inhibition [8] [%],inhibition [9] [%],inhibition [10] [%],inhibition [11] [%],inhibition [12] [%],inhibition [13] [%],inhibition [14] [%],inhibition [15] [%],inhibition [16] [%],inhibition [17] [%],inhibition [18] [%],inhibition [19] [%],inhibition [20] [%]
COc1ccc(Nc2ncc(-c3ccccc3)o2)cc1OC,2.47,-0.42,-0.4,1.03,6.83,5.31,3.86,3.33,4.83,2.76,4.37,0.52,5.19,0.8,2.25,0.31,-2.42,1.23,0.83,-0.52
c1ccc(-c2n[nH]cc2-c2ccnc(-c3ccc(OCCn4ccnc4)cc3)c2)nc1,-1.64,-0.27,0.04,1.26,2.53,4.99,3.64,0.37,-0.43,0.86,2.18,0.35,2.46,0.51,1.73,0.49,4.21,2.27,2.32,2.13

# From ChEMBL document CHEMBL1961873, “Compounds: GSK PKIS; Assays: Nanosyn kinase panel” (2012)
